# Reference: ChEMBL document CHEMBL4513216, “Probing the Open Global Health Chemical Diversity Library for Multistage-Active Starting Points for Next-Generation Antimalarials” (ACS Infect Dis, 2020)
# Among all 69,000 compounds or so, about 8,600 (12%) showed an effect of 50% or more. The sample as a whole holds a higher share of strong results than the screen did.
# Test system: Plasmodium berghei
# Assay: Screen against P. berghei liver stage (PbLuc), transformed with Luciferase, at 10uM
# Type: functional, HepG2
# Details: tested at 10 uM
row,SMILES,INHIBITION [%]
1,CCn1c(C)nnc1SCCNc1cc(COC)ncn1,8.51
2,COc1cccc(C(=O)NCc2ccccc2S(=O)(=O)N(C)CCO)c1,78.1
3,Cc1ccc(CN2CCN(Cc3ccc4nonc4c3)CC2=O)cc1,5.78
4,Cc1nc(COc2ccc(OCC(N)=O)cc2)oc1C,-120
5,Cc1[nH]c2ccc(C#N)cc2c1CCNc1ncnc2c1CCNCC2,44.3
6,O=C1CC2(CCCC2)CN1CCOc1ccc(F)cc1,-144
7,CC(CO)Nc1ccc(-c2nc(Cc3ccc(F)cc3)no2)cn1 (centres undefined),-37.6
8,CCN(CC)C(=O)C1CCN(C(=O)Nc2cccnc2OC)CC1,22.6
9,COc1cn(CC(=O)N2CCN(c3ccc(Cl)cc3)CC2)c(C)cc1=O,28.3
10,Cc1ccc(NC(=O)c2coc(C)n2)c(C)c1,62.3
11,COCCN1CCCn2cnc(CNC(=O)N(C)C)c2C1,29.8
12,Cc1cc(C)n(CCN(C)Cc2c[nH]nc2-c2ccc3c(c2)OCO3)n1,26.7
13,CN(Cc1cccnc1)C[C@@H]1OC[C@H]2CN(Cc3ccoc3)CC[C@H]21,2.79
14,COCCC(=O)N1CC[C@H]2O[C@@H](C)C[C@H]2C1,64.9
15,Cc1ccoc1C1=NNC(=CN2CCn3c(C)nnc3C2)O1,-21.7
16,N#Cc1cccnc1NCCNC(=O)N1CCCC(N2CCCC2)C1 (centres undefined),24.6
17,Cc1nccc(C2CN(C(=O)c3cncnc3)C2)n1,-14.2
18,CCc1cc(NCC(O)CN2CCCCC2)ncn1 (centres undefined),27.4
19,O=C(c1cccs1)N1CCC[C@]2(C[C@@H](OCc3ccncc3)CO2)C1,-41
20,CCN1CCC(CC(=O)NCCc2nc(C)cc(C)n2)CC1,-26.1
21,Cn1cc(CC2CCN(C(=O)NCc3cccc(C(N)=O)c3)C2)cn1 (centres undefined),-51.705
22,N#Cc1ccc(N2CCCC2Cn2cccn2)nc1 (centres undefined),-155
23,O=C(NCCOc1ccc(Cl)cn1)Nc1ccccn1,-34.8

row,SMILES,INHIBITION [%]
1,Cc1nc(C)c(C(=O)NCCNc2ncccn2)s1,38.8
2,COc1ccc(-c2cccc(CC3(C(=O)O)CCOCC3)c2)cc1,29.2
3,Nc1nc2c(c(=O)[nH]1)CCN(C(=O)c1ccccc1N1CCCC1)C2,8.24
4,Cc1cc2n(n1)[C@@H](C(F)(F)F)C[C@@H](C1CCCN(C(=O)C(C)C)C1)N2 (some centres undefined),1.5
5,CCc1noc(C2CCCCN2C(=O)c2ccc3c(c2)OCO3)n1 (centres undefined),7.66
6,CCc1noc(C2CCCCN2C(=O)c2nnc3ccccc3n2)n1 (centres undefined),62.4
7,COc1cc(C(=O)N2CCC(c3n[nH]c(C)n3)CC2)cc(OC)c1C,0.914
8,NC(=O)NC(=O)CCSc1ccccc1Cl,55.9
9,COc1ccccc1C(=O)N1CCN(C(=O)Cc2ccccn2)CC1,-36.1
10,Cc1nc(CN2CCN(C(=O)c3ccnc(N(C)C)c3)CC2)cs1,43.2
11,COc1cccc(-c2ncc(CN3C[C@H]4CC[C@@H](C3)N(C)C4=O)s2)c1,78.9
12,Cn1cc(CN2CCCC(CCCc3ccccn3)(C(N)=O)C2)cn1 (centres undefined),20.8
13,CC(=O)N1CC(C(=O)NC(C)c2cnn(C)c2C)C1 (centres undefined),8.57
14,CNc1cncc(C2CCN(C(=O)c3cnco3)CC2)n1,8.53
15,Cc1ccc(CN2CC[C@@H](O)[C@@H]2Cc2cnn(C)c2)o1,22.9
16,O=C(CCNCc1cccc(O)c1)N1CCc2sccc2C1,81.2
17,CCc1ncc(C(=O)N(CCOC)Cc2ccccc2F)cn1,41.5
18,O=C(NCCC1CCN(CC(F)(F)F)CC1)C1COCCO1 (centres undefined),21.8
19,Cc1nn(C)c2c(NCc3cccnc3)nc(C3CC3)nc12,35.1
20,CCN(CC1CCCO1)C(=O)Nc1cccc(Cl)c1OC (centres undefined),26.4
21,O[C@H]1[C@H](NCCc2ccccn2)c2ccccc2C12CCNCC2,28.7
22,CNC(=O)c1ccc(C(=O)N2CCC(Nc3cccnn3)CC2)cn1,-0.219
23,c1ccc(CCNCC2Cn3nncc3CO2)cc1 (centres undefined),33

row,SMILES,INHIBITION [%]
1,Nc1cc(-c2c[nH]nc2C2CCN(C(=O)C3CCCC3)C2)ccn1 (centres undefined),31.75
2,Cc1ncsc1-c1nnc(C2CCN(Cc3ccccc3F)CC2)o1,59
3,Cc1n[nH]c(C)c1Sc1ccccc1NC(=O)N1CCCC(C(N)=O)C1 (centres undefined),-24
4,Cc1ccc(CN2CCN(C3CCCC3)CC2CCO)o1 (centres undefined),50.9
5,CN1CCCCC1c1ncc2c(n1)CCN(Cc1ccc(Cl)c(F)c1)C2 (centres undefined),58.1
6,Cc1cnn(C2CN(CCOc3ccccc3C#N)C2)c1,58.8
7,Cc1cc(CNc2ccc3nc(C)sc3c2)no1,-4.33
8,COc1c(CNC2CCc3c(F)cccc32)c(C)nn1C (centres undefined),-16
9,CC(C)OCCN1CCC(Nc2ccc(C#N)cc2F)CC1,27.2
10,O=C(NCc1cccnc1)[C@@H]1CC[C@@H]2[C@@H](CCN2c2ncccn2)O1,96.3
11,Cc1c(NC(=O)c2cccc(Br)c2)c(C(=O)N(C)C)nn1C,45.8
12,Cn1ccnc1C(O)c1ccccc1N1CCN(Cc2ccsc2)CC1 (centres undefined),53.75
13,CC1N(C)C(=O)COC12CCN(C(=O)CCc1ccccc1)CC2 (centres undefined),6.83
14,COC(=O)CCNC(=O)c1cccc(C(=O)N(C)c2ccccc2)c1,43.4
15,O=C(Nc1nnc(C(F)F)s1)N[C@H](CCO)c1ccccc1,20.9
16,Cc1ccc(-c2noc(Cn3nc(C(N)=O)ccc3=O)n2)cc1,28.2
17,Cc1c(NCC(C)(C)C)cccc1C(=O)NCc1ncnn1C,-30.1
18,CN(C)[C@@H]1CCN(c2ncc(F)cn2)[C@H]1Cc1ccccc1,-101
19,O=C(c1ccccn1)N1CCOC2(COCCN(Cc3cc[nH]n3)C2)C1 (centres undefined),-95.7
20,COc1cc(C(=O)Nc2nc(C)no2)cc(OC)c1Br,91.4
21,CCOCC1CN(Cc2ccccn2)Cc2nn(CC3CC3)cc21 (centres undefined),-2.17
22,CC(C)N1CC(C(=O)NCc2cccnc2-n2cccn2)CC1=O (centres undefined),6.2475
23,COCCc1noc(CNC2CCCN(c3cccnn3)C2)n1 (centres undefined),21.8

row,SMILES,INHIBITION [%]
1,COc1cc(N2CCCC3(CCN(c4cccnc4)C3=O)C2)ncn1 (centres undefined),84.7
2,COC(=O)c1sccc1S(=O)(=O)N1CCC(Oc2ncccc2Cl)CC1,38.5
3,CC(Nc1nc(-c2ccccc2)nc2c1CCNCC2)c1cccnc1 (centres undefined),31.4
4,Cc1cc(-c2nn(C)c(Cl)c2CN2CC[C@@](O)(C3CCC3)[C@H](C)C2)no1,33.9
5,c1cnc(NC[C@@H]2CCC[C@@H]3CN(Cc4cc[nH]n4)C[C@@H]32)nc1,1.81
6,Cc1ccc(C(C)(O)CNC(=O)NCCc2ccc3c(c2)CCO3)o1 (centres undefined),23.2
7,CN(Cc1cnn(C)c1)C(=O)c1ccc(Cl)c(N2CCNC2=O)c1,18.4
8,CNc1cccc(C2CCCN(Cc3ncc[nH]3)C2)n1 (centres undefined),15.9
9,CCC(C)(CC(=O)OC)NCc1nc(C)no1 (centres undefined),-50.8
10,CC(CNC(=O)N1CCN(Cc2ccon2)CC1)N(C)C1CC1 (centres undefined),4.62
11,NC(=O)C1Cn2ccnc2C2(CCN(C(=O)NC3CCCC3)CC2)O1 (centres undefined),0.453
12,CC(C)(NS(C)(=O)=O)c1nc(-c2ccncc2)no1,22
13,OC(COCc1cccs1)CN1CCc2c(ncn2C2CC2)C1 (centres undefined),2.97
14,Cn1ncc2c1CN(Cc1ccc(F)cc1)CC2COCC1CC1 (centres undefined),8.67
15,CCN1CCc2c(cccc2NC(=O)N(C)C2CCSC2)C1 (centres undefined),50.8
16,Cc1ccc(F)c(-n2nnc(C(=O)O)c2-c2ccncc2)c1,7.9
17,CCn1nc(C)c2nc(C(C)C)nc(NCC(C)O)c21 (centres undefined),-3.11
18,O=C(O)c1cnc(N2CC[C@H](N3CCOCC3)[C@H](CCCO)C2)c(Cl)c1,14
19,CCn1cnnc1CNC(=O)N1CCOC(c2ccccc2Cl)C1 (centres undefined),17.5
20,O=C(CC1CCCCC1)N1CCOCC1CO (centres undefined),-40
21,O=C1CO[C@@H]2CN(CC3CC3)C[C@H]2N1Cc1cccc(F)c1,75.4
22,CCOc1ccccc1C(C(=O)O)N(C)Cc1nnc(C)o1 (centres undefined),-0.614
23,Cn1cc(CN2CCC(F)(F)C3(CCN(c4cnccn4)C3)C2)cn1 (centres undefined),-31.5

row,SMILES,INHIBITION [%]
1,CC(=O)c1cc(CC(=O)NCc2ccc(F)cc2)cs1,-38.2
2,COCC1CN(C(=O)c2cccn2C)Cc2c1cnn2CC1CC1 (centres undefined),31.7
3,CSCCCNC(=O)c1coc(Cn2cnc3ccccc32)n1,25.1
4,O=C(C1CCCC1)N1CCCC2(CCN(c3cnccn3)CC2)C1,-9.74
5,O=C(NCC1CCOCC1)c1cc(-c2ccncc2)c2cnccc2n1,17.4
6,CC(C)N(C)[C@@H]1CCN(Cc2nccs2)[C@H]1Cc1ccncc1,24.6
7,CN(Cc1nccs1)C1CCN(c2ncccn2)CC1,21.5
8,CN1CC[C@H](c2nnc(Cc3c[nH]c4ccccc34)o2)C1,24.9
9,Cc1c(C(=O)N[C@H]2CN(CCS(C)(=O)=O)C[C@@H]2C2CC2)cnn1C,29
10,CCN1CCN(C(=O)C(C)n2cc(Br)cn2)CC1 (centres undefined),21.7
11,CN1CCO[C@@H]2CN(C(=O)NCc3cccc(F)c3)CC[C@@H]2C1,17.7
12,Cc1noc(C)c1CN1C(=O)[C@@H]2CC[C@H]1CN(C(=O)c1cscn1)C2,45
13,O=C(NCc1ccccc1)N1CCC(Oc2ncccc2Br)CC1,74.4
14,Fc1ccc(F)c(CN2CCC(c3cnccn3)CC2)c1,34.1
15,Cc1nccn1Cc1cccc(CNC(=O)c2ccn(C)c(=O)c2)c1,53.8
16,Cc1ccc(S(=O)(=O)N2C[C@H]3C[C@H](NC(=O)c4ccn(C)n4)[C@H]3C2)cc1,38.7
17,Cn1cnc2c1CCN(Cc1nc(COc3ccc(F)cc3)no1)C2,53.8
18,CC1(C)[C@@H]2CC=C(CN3CCCn4nc(C(=O)NCCO)cc4C3)[C@H]1C2,68.4
19,CS(=O)(=O)N1CCC(n2nnn(-c3ccccc3)c2=O)CC1,2.7
20,CCc1ccc(C(=O)N2CCN(c3nc(C)cc(OC)n3)CC2)o1,19.2
21,CCC(C)NS(=O)(=O)c1ccc(C(=O)NC2(C#N)CCC2)cc1 (centres undefined),3.13
22,CCc1nn(C)c(Cl)c1CN1CCCC2(CC1)CN(C)C(=O)O2 (centres undefined),53.4
